{"source": "ChEMBL document CHEMBL3988442", "about": "“University of Dundee, Small-Polar-MMV Screening Library” (2021)"}
{"biological_target": "Shiga toxin 2 (Escherichia coli O157:H7) (UniProt P09385+P09386)", "test": "E. coli 0.157:H7 Shiga Toxin SOP - stx2 screening assay", "format": "functional", "parameters": "scale not given: direction of the effect not stated beside the values", "conditions": "30 µM", "units": {"Percent Effect": "%"}}
{"smiles": "COc1cc(C(=O)NS(=O)(=O)c2cccc(C#N)c2)ccc1C", "Percent Effect": -1.16}
{"smiles": "Cn1cc(C(=O)NCc2cn3c(n2)CN(Cc2ccccn2)CC3)cn1", "Percent Effect": -42}
{"smiles": "Cc1nnc2n1CCN(Cc1csc(Cc3ccccc3)n1)C2", "Percent Effect": 1.17}
{"smiles": "CCS(=O)(=O)CCN1CCC(N(C)Cc2noc(C(C)C)n2)C1", "note": "(stereo not given)", "Percent Effect": -10.7}
{"smiles": "CCc1nnc2n1CCN(Cc1ccc3c(c1)OCCO3)C2", "Percent Effect": 15.5}
